# TDP1 block – qHTS Assay for Inhibitors of Tyrosyl-DNA Phosphodiesterase (TDP1); actives 0.28% (n = 350,000); recombinant TDP1, AlphaScreen DNA substrate cleavage; Tyrosyl-DNA phosphodiesterase 1 (Homo sapiens), Q9NUW8; Potency, µM (top dose mostly 130 µM), for the others: at the top dose activity change, negative = inhibition, usual class: inhibitors; further: potency means the concentration at half of the fitted maximal effect; on the % scale 0 is the no-effect control and ±100 the full control effect; nearly all actives have a fitted effect of over 40% in size
# Target sequence (Q9NUW8 whole entry, looked up): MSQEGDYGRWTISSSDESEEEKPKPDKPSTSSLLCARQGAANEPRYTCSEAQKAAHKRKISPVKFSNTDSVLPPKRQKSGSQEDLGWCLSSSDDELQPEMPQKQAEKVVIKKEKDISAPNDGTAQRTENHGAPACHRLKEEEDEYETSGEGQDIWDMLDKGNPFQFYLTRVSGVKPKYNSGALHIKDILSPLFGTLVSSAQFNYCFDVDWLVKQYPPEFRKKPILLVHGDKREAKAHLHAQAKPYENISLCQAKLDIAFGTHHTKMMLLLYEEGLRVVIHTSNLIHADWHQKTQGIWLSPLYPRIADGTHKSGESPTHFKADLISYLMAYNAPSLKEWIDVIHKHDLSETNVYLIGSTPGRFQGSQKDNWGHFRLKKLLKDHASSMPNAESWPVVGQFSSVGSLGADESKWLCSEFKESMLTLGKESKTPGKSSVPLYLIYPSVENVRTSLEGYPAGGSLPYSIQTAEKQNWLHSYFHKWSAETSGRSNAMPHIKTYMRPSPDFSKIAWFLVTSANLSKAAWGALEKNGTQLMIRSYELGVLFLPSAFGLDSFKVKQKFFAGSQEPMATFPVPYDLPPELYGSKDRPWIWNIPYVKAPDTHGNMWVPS
#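 Recombinant human Tdp1 (E. coli-expressed, 1 nM final) preincubated with compounds 15 min at room temperature, then 5'-biotin/3'-phosphotyrosine-FITC DNA substrate (15 nM final) added for 5 min. AlphaScreen beads (10 ug/ml final) added 10 min; cleavage lowers signal.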
# DT40 TDP1 CPT – qHTS for Inhibitors of human tyrosyl-DNA phosphodiesterase 1 (TDP1): qHTS in cells in presence of CPT; chicken DT40 Tdp1-/-;hTDP1 cells + 20 nM CPT, ATP luminescence, 48 h; Potency, µM (top dose mostly 46.2 µM), without a hit: at the highest dose activity change, negative = growth inhibition, actives largely listed as inhibitors; actives 12% (n = 420,000); further: potency means the concentration at half of the fitted maximal effect; on the % scale 0 is the no-effect control and ±100 the full control effect; nearly all actives have a fitted effect of over 55% in size
#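 Chicken DT40 Tdp1-/- cells complemented with human TDP1, 400 cells/well, exposed to compounds plus 20 nM camptothecin for at least 48 h at 37 C; viability read as ATP content by CellTiter-Glo luminescence.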
# HepG2 viability – qHTS for Inhibitors of TGF-b: Cytotox Counterscreen; HepG2 CAGA-GFP viability, ATP luminescence, 18 h; Potency, µM (highest dose often 46.1 µM), inactives show top-dose activity change, negative = cytotoxicity, hits mostly cytotoxic; actives 0.76% (n = 410,000); further: potency means the concentration at half of the fitted maximal effect
#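 HepG2 CAGA-GFP cells (1000/well, DMEM with 1% FBS) received compound, then TGF-beta at 500 pg/mL final, and were incubated 18 hours at 37 degrees C. Viability was read by CellTiter-Glo luminescence. Media-only wells were set as complete cell-killing and DMSO as no toxicity.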
# IL-1B inflam inh – qHTS for Inhibitors of Inflammasome Signaling: IL-1-beta AlphaLISA Primary Screen | THP-1 LPS/ATP IL-1B secretion, AlphaLISA, 16 h; stronger effect = lower value | activity change, % at 57.5 µM | actives 4.7% (n = 360,000) | AID 743279, 2014; in the data active means activity change below about -50%; inconclusive means mostly about -30% to -49%; further: on the % scale 0 is the no-effect control and ±100 the full control effect
#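 Secreted IL-1B measured by AlphaLISA bead assay after 16 h compound exposure of THP-1 cells; compounds (final up to 57.5 uM) added 1 h before LPS (250 ng/mL) and ATP (1.25 mM) stimulation; lower signal means less secretion.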
# TGFb inhibitor – qHTS for Inhibitors of TGF-b; HepG2 CAGA-GFP TGF-b/SMAD3 reporter, GFP fluorescence, 18 h; TGF-beta stimulated, 500 pg/mL final; Potency, µM (highest dose often 46.1 µM), for the others: at the highest dose activity, negative = inhibition, actives largely listed as inhibitors; actives 1.2% (n = 410,000); further: potency means the concentration at half of the fitted maximal effect; on the % scale 0 is the no-effect control and ±100 the full control effect; nearly all actives have a fitted effect of over 65% in size
#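 TGF-beta reporter screen: HEPG2 CAGA-GFP, 1% FBS, 500 pg/mL TGF-beta final, 18 h; per-cell GFP summed per well; curves fitted and categorized by class.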
# TDP1 cell noCPT – qHTS for Inhibitors of human tyrosyl-DNA phosphodiesterase 1 (TDP1): qHTS in cells in absence of CPT; actives 15% (n = 420,000); AID 686978, 2013; DT40 Tdp1-/- hTDP1 cells, no CPT, ATP luminescence, 48 h; Potency, µM (series often up to 46.2 µM), without a hit: at the highest dose activity change, negative = growth inhibition, hits mostly inhibitors; further: potency means the concentration at half of the fitted maximal effect; on the % scale 0 is the no-effect control and ±100 the full control effect; nearly all actives have a fitted effect of over 55% in size
#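 Readout: luminescence from CellTiter-Glo after 30 min in the dark at RT. Cells: DT40 Tdp1-/- with stable hTDP1, 400/well. Exposure: compounds alone, ≥48 hr, 37 °C.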
# Starred values were filed as active, the others as inactive; ? = inconclusive; · = not tested or not shown; ! = a repeat was not active; [ ] = dose if it differs, or a comment. Shown are actives, neighbours in structure and some others; about 18% of the full set was active somewhere. Unless noted, the call rests on the fitted dose curve; in most records, active means well fitted curve in the direction sought with a large enough effect; inconclusive means small, poorly fitted or top-dose-only effect, or another doubt; inactive means no such curve, though single readings can be large; an effect the other way counts as inactive or inconclusive.
SMILES,TDP1 block,DT40 TDP1 CPT,HepG2 viability,IL-1B inflam inh,TGFb inhibitor,TDP1 cell noCPT
COc1ccccc1NC(=S)NCCC(c1ccccc1)c1ccccc1,5%,?,-14%,25,13µM*,?
CCOc1ccc(C(=O)NCc2ccc3c(c2)CCN3C(=O)c2ccccc2)cc1,7%,13µM*,5%,·,-21%,16µM*
O=C1COc2ccc(N3C(=O)C=CC3=O)cc2N1,-6%,·,·,·,·,·
CCOC(=O)NNc1ccccc1,5%,5%,1%,8,2%,0%
CCC(C(=O)Nc1ccncc1)c1ccccc1 (configuration not stated),0%,?,-25%,47,-32%,16µM*
O=C(CSc1nc2ccccc2c(=O)n1-c1ccccc1Cl)Nc1cccc(S(=O)(=O)N2CCOCC2)c1,8%,15µM*,22%,-12,2%,?
C#CC[N+](CC)(CC)CC#Cc1cccc(Cl)c1,-1%,?,-27%,-4,-3%,?
CC(C)(CN1CCC(Cc2ccccc2)CC1)NS(=O)(=O)c1ccccc1,·,21µM*,-34%,?,-24%,?
NC(=O)CC(NC(=O)Cc1ccc(Br)cc1)c1ccc(N2CCN(c3ccccc3)CC2)c([N+](=O)[O-])c1 (configuration not stated),1%,16µM*,-56%,20,?,?
Cc1[nH]c2ccccc2c1/C=C/c1nccc2ccccc12,·,?,-52%,·,-17%,?
CC(Sc1nnc(CN2CCCC2)n1Cc1ccccc1)C(=O)Nc1ccc(F)c(F)c1F (configuration not stated),·,?,-5%,?,-17%,?
CCOC(=O)c1cc2c(=O)n3ccccc3nc2n(CC2CCCO2)c1=NC(=O)c1ccccc1C (configuration not stated),6%,8%,-3%,·,16%,0%
COc1ccccc1NC(=O)CN(Cc1ccco1)C(=O)c1ccc(N2CCCC2=O)cc1,0%,-8%,-46%,8,?,?
COc1ccc(N2C(=O)CN(Cc3cc(OC)c(OC)c(OC)c3)C2=S)cc1,5%,16µM*,-3%,8,-17%,23µM*
O=C1c2cc(CO)cc(O)c2C(=O)c2c(O[C@@H]3OC(CO)[C@@H](O)[C@@H](O)[C@@H]3O)cccc21 (some centres not stated),·,-2%,5%,1,1%,-3%
FC(F)(F)c1cccc(CN2CCC(c3cc(-c4cccs4)n[nH]3)CC2)c1,8%,8.2µM*,20µM*,-217*,?,21µM*
CCOC(=O)N(C)c1c(CC)nc2c(OCc3ccc(OC(F)F)cc3)cccn12,·,?,-6%,-5,4%,15µM*
OC(c1ccccc1)(c1nc(-c2cc3ccccc3o2)cs1)C(F)(F)F (configuration not stated),·,21µM*,-104%,0,?,16µM*
